From PubChem BioAssay (Tox21)
Records with an inconclusive call do not appear. The source made the active and inactive calls. Calls come from the whole dose curve; as a rule, active = well fitted activation curve with a large enough effect in the repeat runs; inconclusive = weak or mixed curves; inactive = no such curve, though single readings can be large or run the other way.
% is set by controls: 0 for no effect and ±100 for the full control effect; potency is the fitted concentration of half-maximal effect.

The compounds below were run against Nuclear receptor subfamily 1 group I member 2 (Homo sapiens) (UniProt O75469) (assay: CYP3A4 induction through human pregnane X receptor (PXR) by small molecules, qHTS assay (AID 1346984; note: nearly all actives have a fitted effect of over 40% in size)). Details: DPX-2 HepG2 PXR, CYP3A4-luciferin luminescence, 24 h; series mostly up to 46.1 µM; activation: at the top concentration.
From the text: National Center for Advancing Translational Sciences [NCATS]
NIH Chemical Genomics Center [NCGC]
U.S. Environmental Protection Agency [EPA]
National Institutes of Environmental Health Sciences [NIEHS]
National Toxicology Program [NTP]
The Pregnane X receptor (PXR), a ligand activated nuclear receptor plays a critical role in the regulation of genes involved in drug metabolism and transporters. Activation of PXR is responsible for unwanted adverse drug reactions. PXR binds xenobiotics and when compounds interact with PXR enhances the expression of CYP3A genes. Identifying the compounds with the potential for PXR activation and CYP3A4 induction can be of importance in improving the efficacy of drugs with less toxicity and avoiding drug-drug interactions.
DPX-2 (Puracyp, Inc.) cell lines, used for screening against human PXR activation has HepG2 cells co-transfected with a PXR response element and a luciferase construct containing CYP3A4 promoter. Increase in luciferase activity can be used to identify the compounds that cause the induction of CYP3A4.
DPX-2 cells were dispensed at 2,000 cells per well in 5uL of assay medium into white, solid-bottom 1536-well plates using a Multidrop Combi dispenser (Thermo Scientific). The assay plates were incubated at 37C for 5hr before transferring 23nL of test compounds dissolved in DMSO and positive control via Pintool station (Wako). The assay plates were incubated at 37C for 24hr. After 24hr compound treatment, 1uL of 3uM (final concentration) P450 substrate (P450-Glo CYP3A4 screening system with Luciferin-IPA, Promega) was added by a Flying Reagent Dispenser (FRD, Aurora Discovery). The assay plates were incubated for 3hr at 37C. Then 5ul One-Glo assay reagent (Promega) was added to each plate by an FRD and following 30 min incubation at room temperature, luciferase activity was quantified on a ViewLux plate reader (Perkin Elmer).
In the case of `COP(=S)(OC)SCN1C(=O)c2ccccc2C1=O`, the “activation” value is reported as -5.22% (inactive).
In the case of `Nc1nc(N)nc(NC2CC2)n1`, the “activation” value is reported as -2.26% (inactive).
For `COP(=S)(OC)Oc1ccc(SC)c(C)c1`, the “activation” value was -11.4% (inactive).
With `O=[N+]([O-])c1cc([As](=O)(O)O)ccc1O` the “activation” value was -1.09% [at 20.6 µM] (inactive).
With `COC(C)(C)CCCC(C)C/C=C/C(C)=C/C(=O)OC(C)C` (stereo not drawn) the “activation” value was 15.3% (inactive).
In the case of `CNCC(O)c1ccc(O)cc1` (stereo not drawn), the “activation” value is reported as 1.33% [at 20.6 µM] (inactive).
For `CCCCCCCCCCCCCCCCCC(=O)O`, the “activation” value was -0.79% (inactive).
`Cc1cc(O)ccc1Cl` was tested, and the “activation” value was -4.12% (inactive).
With `CNC(=O)Oc1cccc2ccccc12` the Potency was 3.16 µM (active).
`OC[C@@H](O)[C@H]1O[C@@H]2O[C@H](C(Cl)(Cl)Cl)O[C@@H]2[C@H]1O` was tested, and the “activation” value was 1.32% (inactive).
With `C[C@]12CC[C@H](O)CC1=CC[C@@H]1[C@@H]2CC[C@]2(C)C(=O)CC[C@@H]12` the “activation” value was 18.3% (inactive).
For `CCOP(=S)(OCC)Oc1cc(C)nc(C(C)C)n1`, the “activation” value was -14.1% (inactive).
In the case of `C=CCN=C=S`, the “activation” value is reported as 1.2% (inactive).
`Nc1ccc([As](=O)(O)O)cc1` was tested, and the “activation” value was -0.618% (inactive).
For `O=C/C=C/c1ccccc1`, the “activation” value was 0.0273% (inactive).
For `Oc1c(Br)cc(Br)cc1Br`, the “activation” value was 3.71% (inactive).
`O=C(O)COc1ccccc1` was tested, and the “activation” value was -0.65% (inactive).
In the case of `C[C@H]1C(=O)O[C@@H]2CCN3CC=C(COC(=O)[C@](C)(O)[C@]1(C)O)[C@H]23`, the “activation” value is reported as 0.114% (inactive).
